This is a sample that favours compounds with a hit; in the whole collection about 1.6% have one here.
Peg3 imprint: qHTS Assay for Compounds that Induce Erasure of Genomic Imprints | mouse ES Peg3-LacZ reporter, beta-gal luminescence, 40 h | actives 0.02% (n = 110,000) | Potency, µM (series often up to 60.7 µM), inactives show top-dose activity change, positive = activation, most hits filed as activators | AID 1948, 2009
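Gelatin-coated wells received 300 freshly trypsinized female ES cells with a Peg3LacZ-Neo reporter on the maternal allele, then incubated 40 hours at 37C. BetaGlo was added for 5 minutes at room temperature before a single luminescence read.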
p53ts 32C kill: qHTS Screen for Compounds that Selectively Target Cancer Cells with p53 Mutations: Cytotoxicity of p53ts Cells at the Permissive Temperature; Potency, µM (series often up to 46.1 µM), without a hit: top-dose activity change, negative = cytotoxicity, most hits filed as cytotoxic; actives 0.93% (n = 130,000); H1299-p53A138V at 32C, ATP luminescence viability, 24 h;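 further: 0% = DMSO and -100% = full killing by reference compound; nearly all actives have a fitted effect of over 55% in size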
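ATP-content luminescence (ATPlite) read-out after 24 h compound exposure at 32C in H1299-p53A138V cells (600/well). Tested up to 46 uM. Normalized to DMSO (0%) and 100 uM tamoxifen (100% killing); Hill-fit AC50.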
p53ts 39C tox: qHTS Screen for Compounds that Selectively Target Cancer Cells with p53 Mutations: Cytotoxicity of p53ts Cells at the Nonpermissive Temperature; Potency, µM (doses to about 46.1 µM), without a hit: at the highest dose activity change, negative = cell killing, most hits filed as cytotoxic; H1299-p53A138V viability at 39C, ATP luminescence, 24 h; AID 902, 2007; actives 1.5% (n = 130,000); further: on the % scale 0 is the no-effect control and ±100 the full control effect; nearly all actives have a fitted effect of over 55% in size
Starred values were filed as active, the others as inactive; ? = inconclusive; . = not tested or not shown; [ ] = another dose, or the depositor's remark. The call rests on the fitted dose curve; in most records, active means well fitted curve in the direction sought with a large enough effect; inconclusive means small, poorly fitted or top-dose-only effect, or another doubt; inactive means no such curve, though single readings can be large; an effect the other way counts as inactive or inconclusive. Potency means the concentration at half of the fitted maximal effect.

SMILES	Peg3 imprint	p53ts 32C kill	p53ts 39C tox
Cc1c(Cl)cccc1NC(=O)c1cc2sccc2n1Cc1ccc(F)cc1	-13%[10.9 µM]	7%	-21%
Cc1ccc(O)c(C(=O)CC(=O)c2cccc(F)c2)c1	-25%	-14%	-11%
COC(=O)Nc1nnc(-c2ccccc2Cl)s1	?	10µM*	13µM*
Cc1cccc(/C=C(\C#N)c2nc3ccccc3c(=O)[nH]2)c1	-5%[10.9 µM]	-5%	10%
COC(=O)[C@@H]1C[C@H]1[C@@H](NC(C)=O)c1ccccc1	4%	-13%	-7%
COc1cc(OC)cc(-c2nnc(Nc3nc4c(F)cccc4s3)o2)c1	7%	5%	-23%
COc1ccc(NC(=O)CSc2nncs2)cc1OC	0%	0%	-4%
COc1cccc(C2=CC(c3ccccc3F)n3c(nc4ccccc43)N2)c1 (configuration not stated)	-15%[10.9 µM]	16µM*	10µM*
CCN(CC)C(C)CN1c2ccccc2Sc2ccccc21 (configuration not stated)	-28%	-19%	25µM*
Cc1cc(C)cc(NC(=O)Cn2nnc(C(=O)NCc3ccccc3Cl)c2N)c1	-11%[10.9 µM]	?	7.9µM*
c1ccc(Cn2nnc3c(N4CCCC4)ncnc32)cc1	-2%	-14%	0%
O=c1/c(=C\c2ccc3c(c2)OCO3)sc2n1CCCN=2	-81%	13µM*	13µM*
c1csc(-c2nc3ccccc3[nH]2)c1	-73%	-21%	-15%
CCOc1ccc2nc(N3CCCC(C(=O)NCCc4ccc(Cl)cc4)C3)sc2c1 (configuration not stated)	-13%[10.9 µM]	-18%	?
COc1ccc(-c2noc(-c3cccc(OC)c3OC)n2)cc1	-3%[10.9 µM]	13µM*	?
O=C(CC1(O)C(=O)N(CCc2ccccc2)c2ccc(Br)cc21)c1ccccc1O (configuration not stated)	-6%[10.9 µM]	0%	20µM*
CCOc1cc(CNC(=O)Cn2c(-c3cccs3)cc3cc(F)ccc32)ccc1OC	.	-9%	.
COc1ccc(Nc2c3c(nc4ccc(NC(=O)c5cc(Cl)ccc5OC)cc24)CCCC3)cc1OC	-37%[10.9 µM]	5.6µM*	5µM*
Cc1ccc(C)c(Nc2nn3c(=O)c4cc5c(cc4nc3s2)OCO5)c1	-5%[10.9 µM]	-17%	-5%
COc1cccc(C(=O)NCC(c2ccc(N(C)C)cc2)N2CCc3ccccc32)c1 (configuration not stated)	-15%[10.9 µM]	2%	?
CCOC(=O)c1ccc(NC(=O)C(CC)Sc2nncn3c2cc2oc(C)cc23)cc1 (configuration not stated)	-11%[10.9 µM]	9%	-1%
Cc1ccc(OCC(=O)Nc2cccc(OCc3cc(=O)n4cccc(C)c4n3)c2)cc1C	?	3%	-13%
CC(C)C(=O)Nc1ccc2c(c1)nc1n2CCSC1	-10%	-18%	-7%
CCOC(=O)c1sc(NC(=O)c2ccco2)nc1C	-54%	-30%	-15%
O=C1CCC[C@@H](C(C(=O)OCc2ccccc2)C(=O)OCc2ccccc2)C1	.	3%[9.22 µM]	0%[9.22 µM]
SMILES	Peg3 imprint	p53ts 32C kill	p53ts 39C tox
COc1ccc(C(=O)COC(=O)C(CC(C)C)N2C(=O)c3ccccc3C2=O)cc1 (configuration not stated)	.	16µM*	?
CCOC(=O)c1cccc(NC(=O)CC2C(=O)N(c3ccc(F)cc3)C(=O)N2C(C)C)c1 (configuration not stated)	14%[10.9 µM]	8%	-6%
CSc1cccc(Nc2cc(C(=O)NCCc3ccc(Cl)cc3)c3ccccc3n2)c1	-8%[10.9 µM]	0%	?
NS(=O)(=O)c1ccc(N=Nc2nc3[nH]cnc(=S)c3[nH]2)cc1	5%[10.9 µM]	-29%[9.22 µM]	-22%[9.22 µM]
CCOC(=O)c1ccc(N2C(=O)c3n[nH]c(-c4cccs4)c3C2c2ccc(C(C)C)cc2)cc1 (configuration not stated)	-13%[10.9 µM]	?	10µM*
CCN(CC)CCn1c(NCc2ccc(OC)cc2)nc2ccccc21	-20%	-10%	-2%
Cc1ccc(OCCCn2c(CCNC(=O)C3CCCCC3)nc3ccccc32)c(C)c1	-12%[10.9 µM]	4%	?
COc1ccc(C(=O)Nc2ccc3c(c2)OCCO3)cc1	.	6.3µM*	7.1µM*
O=C(/C=C\Nc1cccc(F)c1)c1ccc2c(c1)OCO2	-83%	4µM*	10µM*
CCN(CC)c1cc2c(cc1F)c(=O)c(S(=O)(=O)c1ccc(C)cc1)cn2Cc1ccc(F)cc1	.	-1%	.
COc1cc(-c2nc3ccc(Cl)cn3c2Nc2ccc3c(c2)OCO3)ccc1O	8%[10.9 µM]	-24%	?
